Measured values reported in PubChem BioAssay (NCI).
The panel holds about 79,000 compounds, 15% with a hit somewhere; the sample as a whole holds those more often. Unmarked numbers belong to inactive results. The source made the active and inactive calls. No stated cut-off is given here; in the data, active means growth inhibition above about 70%; inactive means the rest.

Columns and labels:
[1] = NCI Yeast Anticancer Drug Screen. Data for the rad50 strain (AID 155);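 further: 0% = growth of vehicle-only cultures of the same strain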; details: S. cerevisiae rad50 strain growth inhibition, hits give high values
Outline: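 Compounds were tested on a yeast strain with an engineered DNA damage repair alteration; the reported value is growth inhibition normalised to vehicle treatment.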

[2] = NCI Yeast Anticancer Drug Screen. Data for the mec2-1 strain (AID 157); details: S. cerevisiae mec2-1 strain, hits give high values
Outline: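 Using mec2-1 yeast: add compound, measure growth, express inhibition versus vehicle-treated cultures.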

[3] = NCI Yeast Anticancer Drug Screen. Data for the sgs1 mgt1 strain (AID 161);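 further: 0% = growth of cultures given vehicle only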; details: S. cerevisiae sgs1 mgt1 strain, hits give high values
Outline: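 Compounds are added to genetically altered yeast, and growth is compared with cultures given vehicle alone to give percent inhibition.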

[4] = NCI Yeast Anticancer Drug Screen. Data for the cln2 rad14 strain (AID 165);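 further: 0% = growth equal to vehicle treated cultures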; details: S. cerevisiae cln2 rad14 strain, hits give high values
Outline: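 Yeast strain cln2 rad14, bearing defects in cell cycle control and DNA repair, serves as the test system; values reflect growth inhibition compared with vehicle.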

[5] = NCI Yeast Anticancer Drug Screen. Data for the bub3 strain (AID 167); details: S. cerevisiae bub3 mutant strain, hits give high values
Outline: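 Growth of a checkpoint-deficient yeast mutant is measured after compound exposure. Values represent inhibition relative to vehicle.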

[6] = NCI Yeast Anticancer Drug Screen. Data for the mlh1 rad18 strain (AID 175); details: S. cerevisiae mlh1 rad18 strain growth inhibition, hits give high values
Outline: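 Steps: expose repair-defective yeast to compound; measure growth; express inhibition against vehicle-treated controls.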

[7] = at 5.0 µM (retest, dose inferred, filed as 0.5)
[8] = at 50.0 µM (retest, dose inferred, filed as 5.0)

Row | Compound | growth inhibition [1, 7] | growth inhibition [1, 8] | growth inhibition ([1]; at 50.0 µM) | growth inhibition [2, 7] | growth inhibition [2, 8] | growth inhibition ([2]; at 50.0 µM) | growth inhibition [3, 7] | growth inhibition [3, 8] | growth inhibition ([3]; at 50.0 µM) | growth inhibition [4, 7] | growth inhibition [4, 8] | growth inhibition ([4]; at 50.0 µM) | growth inhibition [5, 7] | growth inhibition [5, 8] | growth inhibition ([5]; at 50.0 µM) | growth inhibition [6, 7] | growth inhibition [6, 8] | growth inhibition ([6]; at 50.0 µM)
1 | Cc1oc2c(c1C(=O)c1ccccc1)C(=O)c1ccccc1C2=O | 33% | 99% (active) | 88.2% (active) | 19% | 99% (active) | 92.7% (active) | 31% | 99% (active) | 93.2% (active) | 22% | 98% (active) | 92.8% (active) | 39% | 99% (active) | 91.7% (active) | 25% | 99% (active) | 82% (active)
2 | [Cl][Ge]([c]1ccccc1)[c]1ccccc1.[Cl][Ge]([c]1ccccc1)[c]1ccccc1 | 22% | 73% (active) | 33.4% | 19% | 79% (active) | 41.5% | 23% | 80% (active) | 55.1% | 4% | 70% (active) | -4.65% | 16% | 80% (active) | 34.5% | 12% | 78% (active) | 76.3% (active)
3 | CC1=C(C(=S)Nc2ccc(Cl)c(C(=O)OC(C)C)c2)SCCO1 | 27% | 71% (active) | 89.6% (active) | 19% | 54% | 90.2% (active) | 27% | 90% (active) | 91.5% (active) | 25% | 64% | 47.4% | 26% | 95% (active) | 87.1% (active) | 21% | 50% | 63.8%
4 | O=C(OCc1ccc2c(c1)OCO2)c1ccc(Cl)cc1 | 19% | 23% | -0.55% | -4% | 68% | -4.55% | 9% | 46% | -6.3% | -43% | -7% | 0.05% | -1% | 61% | 13.9% | 4% | 57% | -19.6%
5 | Oc1ccccc1/C=N\N=C\c1ccccc1O | 5% | -22% | 8.75% | -10% | -3% | 3.5% | 4% | 4% | -10.8% | 7% | -3% | 37.2% | -70% | 6% | 0.8% | 2% | 0% | 13.2%
6 | CC(=O)OC1CCC2(C)C(CCC3C2CCC2(C)C4CCC32OC(=O)C4CC(=O)O)C1 (centres undefined) | 3% | 36% | 86.6% (active) | -32% | 48% | 89.5% (active) | -12% | 13% | 89.5% (active) | 7% | 49% | 90.5% (active) | -2% | 49% | 73% (active) | 10% | 65% | 93.5% (active)
7 | CN1C(/C=C/c2ccc(O)c3ncccc23)CCC2CCCC(O)C21 (centres undefined) | 1% | 94% (active) | 95% (active) | 26% | 95% (active) | 89.6% (active) | 9% | 94% (active) | 92.2% (active) | -12% | 91% (active) | 85.2% (active) | 8% | 96% (active) | 92.8% (active) | 14% | 96% (active) | 95.4% (active)
8 | CCOC(=O)Nc1c(F)cc(F)cc1F | 0% | 0% | 8.65% | -32% | 1% | 5.6% | 1% | -1% | -7.55% | -2% | -4% | 45.2% | -5% | -2% | 4.25% | 2% | 0% | -0.05%
